Source: PubChem BioAssay (NCI)
This is part of a sample that, as a whole, favours compounds with a hit. Of some 79,000 tested, about 15% had one in any assay. A number with no mark means an inactive call. Calls of active or inactive are those of the source. Cut-off read from the data, not from the text of the source: active = growth inhibition above about 70%; inactive = the rest.

What was measured:
[1] = NCI Yeast Anticancer Drug Screen. Data for the rad50 strain (AID 155);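 note: 0% = growth of vehicle-only cultures of the same strain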; conditions: S. cerevisiae rad50 strain growth inhibition; at 50.0 µM; stronger effect = higher value
Procedure, shortened: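 Readout: growth inhibition relative to vehicle-treated cultures. Compound exposure was carried out in a genetically defined yeast strain deficient in DNA damage repair.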

[2] = NCI Yeast Anticancer Drug Screen. Data for the mec2-1 strain (AID 157); conditions: S. cerevisiae mec2-1 strain, at 50.0 µM, stronger effect = higher value
Procedure, shortened: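 Cells of the genetically defined mec2-1 yeast strain are incubated with test compound. Inhibition of growth is calculated against vehicle-treated controls.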

[3] = NCI Yeast Anticancer Drug Screen. Data for the sgs1 mgt1 strain (AID 161);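 note: 0% = growth of cultures given vehicle only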; conditions: S. cerevisiae sgs1 mgt1 strain, at 50.0 µM, stronger effect = higher value
Procedure, shortened: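 Inhibition of yeast growth, normalised to vehicle-treated controls, is reported for a strain bearing genetic alterations in DNA damage repair.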

[4] = NCI Yeast Anticancer Drug Screen. Data for the cln2 rad14 strain (AID 165);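 note: 0% = growth equal to vehicle treated cultures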; conditions: S. cerevisiae cln2 rad14 strain, at 50.0 µM, stronger effect = higher value
Procedure, shortened: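 The screen exposed genetically defined yeast (cln2 rad14) to test compounds and scored growth inhibition relative to vehicle-treated controls.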

[5] = NCI Yeast Anticancer Drug Screen. Data for the bub3 strain (AID 167); conditions: S. cerevisiae bub3 mutant strain, at 50.0 µM, stronger effect = higher value
Procedure, shortened: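 Readout: yeast growth inhibition, expressed relative to vehicle-only wells. The test organism is a mutant strain from a panel with lesions in DNA repair or checkpoint genes.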

[6] = NCI Yeast Anticancer Drug Screen. Data for the mlh1 rad18 strain (AID 175); conditions: S. cerevisiae mlh1 rad18 strain growth inhibition; at 50.0 µM; stronger effect = higher value
Procedure, shortened: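 Compound-treated yeast growth, normalised to vehicle controls. Strain bears defined DNA repair mutations.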

Row | Compound | growth inhibition [1] | growth inhibition [2] | growth inhibition [3] | growth inhibition [4] | growth inhibition [5] | growth inhibition [6]
1 | COc1cccc(C(=O)CCN(C)C)c1 | 33.4% | 0.35% | -2.8% | 12.1% | 18.1% | 28.1%
2 | CC1(C)C(O)c2ccccc2OC1N1CCN(C2Oc3ccccc3C(O)C2(C)C)CC1 (stereo unspecified) | -18.4% | -1.35% | 23.8% | -4.65% | -10.8% | -8.6%
3 | O=C(/C=C/c1ccccc1)Nc1cc(Cl)ccc1Cl | 4.75% | 26.1% | 22.6% | -7.3% | 31.8% | 17.6%
4 | CCCCNC(=S)C(=S)NCCCC | 10.7% | -0.3% | 0.05% | 26.9% | 17.4% | -11.2%
5 | SC(S)(Cc1ccccc1)Cc1ccccc1 | -6.4% | 2.2% | 16.4% | -9.65% | 35.1% | 1%
6 | CC(=O)NNC(=O)c1ccccc1CO | -18.8% | -15% | -4.55% | 10.4% | -2% | 20.9%
7 | Cc1n(Cc2ccccc2)nc2sc(N)n[n+]12 | -32% | -9.45% | -56.3% | -0.55% | -4.65% | -6.95%
8 | CCOC(=O)C(SC(Cl)(S(=O)(=O)c1ccccc1)S(=O)(=O)c1ccccc1)C(=O)OCC | 2.1% | 10.1% | -4.75% | -8.75% | -13% | -14.6%
9 | O=[N+]([O-])c1cccnc1Sc1ccccc1C1=NCCCN1 | -5.55% | -12.3% | -3.45% | 19.9% | -4.2% | -4.1%
10 | O=C1c2ccccc2C(=O)c2cc(Br)ccc21 | -6.75% | -21.6% | 12.4% | -110% | -16.2% | 0.2%
11 | COc1ccc(OC)c(N=Cc2ccc(C=Nc3cc(OC)ccc3OC)cc2)c1 | -8% | -12.3% | -10.6% | 4.7% | -9% | -5.8%
12 | C=C1C(=O)O[C@@H]2/C=C(/C)[C@@H](OC(C)=O)C/C=C(\C)C(O)[C@@H](OC(=O)/C(C)=C\C)C12 (stereo partly specified) | 17.4% | -0.2% | 22.5% | 9.1% | 12.6% | -50.4%
13 | CC1CCC(=O)C(C(=O)CC2CC(=O)NC(=O)C2)C1 (stereo unspecified) | 31.6% | 1.45% | 19.7% | -30.3% | 2.3% | 4.55%
14 | CCOC(=O)CCC(=O)c1ccc2cc(OC)ccc2c1 | 5.55% | 25.2% | 11.8% | -36% | 34.9% | 27.1%
15 | CCCNCC(O)COc1ccc2c3c(c(=O)oc2c1)CCC3 (stereo unspecified) | 1.15% | 10.8% | -23.9% | -8.25% | -29.8% | -15.8%
16 | C1=Nc2ccccc2/C1=C/C=C/c1ccccc1 | 24.6% | 31.6% | 28.3% | 10.2% | 41.5% | 21.8%
17 | NC(=S)NNC(=O)CCC(=O)Nc1ccccc1Cl | -0.15% | -2.3% | -11.8% | 37.2% | -3.95% | 6.65%
18 | C1COCCN1.C1COCCN1.N.N.[Cl-].[Pt+2] | -9.5% | -5.4% | -38.1% | -14.2% | -2.45% | -14.8%
19 | CC1(C)Oc2ccc3c(=O)cc(-c4ccccc4)oc3c2C1C(=O)O (stereo unspecified) | 4.7% | -14.5% | -18.6% | -22.6% | 9.7% | -24%
20 | CN(C)Cn1c2ccccc2c2ccccc21 | -2.05% | -1.1% | 3.9% | 0.1% | -0.8% | -12.4%
21 | COC(=O)C(Cc1nc2ccccc2[nH]c1=O)/C(=N\NC(C)(C)C)C(=O)Nc1c(C)cc(Br)cc1C (stereo unspecified) | 17.2% | -4.55% | 5.9% | -35.8% | 3.7% | -3%

Row | Compound | growth inhibition [1] | growth inhibition [2] | growth inhibition [3] | growth inhibition [4] | growth inhibition [5] | growth inhibition [6]
22 | CCCCCOS(=O)(=O)O | -0.3% | 4.3% | -0.6% | -11% | -0.25% | 5.3%
23 | COC1(C)CCC2(O)C(=O)OC3C(O)COC32O1 (stereo unspecified) | -3.45% | -4.9% | 2.55% | -1.3% | -1.85% | -4.55%
24 | COc1cc2[nH]c3c(c2cc1OC)CCN[C@]31CC[C@]2(CC3c4c(cc(OC)c(O)c42)CCN3C)C[C@H]1OC (stereo partly specified) | 10.8% | -6% | -16.4% | -2.9% | 7.95% | 7.35%
25 | Cn1c(COC(=O)Nc2ccccc2)c(COC(=O)Nc2ccccc2)c2ccc3cc(Cl)c(Cl)cc3c21 | 72.9% (active) | 78.8% (active) | 76.3% (active) | 81.2% (active) | 84.3% (active) | -44%
26 | CC(C)CCC(=O)OCC(=O)c1ccc(-c2ccccc2)cc1 | 8.55% | -13.1% | 7.25% | -1.45% | 23.9% | 9.1%
27 | O=C(NNC(=O)c1ccc([N+](=O)[O-])cc1)c1ccccc1 | -5.85% | 13.1% | 15.9% | -30.1% | -13.4% | -16.1%
28 | CCCCCCCCCCCCCCCC1CCCC2CCCCC12 (stereo unspecified) | -9.05% | 9.25% | 9.5% | -5.85% | 12.6% | -26.4%
29 | C=C1C(=O)O[C@H]2C3OC3(C)CC/C=C(/C(=O)OC)[C@@H](OC(C)=O)[C@H](OC(=O)C3(C)OC3C)[C@H]12 (stereo partly specified) | 12.6% | 31.8% | 13.5% | 22.4% | 5.55% | 8.85%
30 | CNCCSSCCN | -10.2% | -0.95% | -6.3% | -18.8% | 2.6% | 0.95%
31 | O=[N+]([O-])C(CO)(CO)c1ccccc1 | 25.3% | 2.4% | 6% | 18.8% | 3.55% | 15.7%
32 | CC1(C)C(CC(=O)O)CC1C(=O)O (stereo unspecified) | 10.4% | -0.7% | -27.4% | 11.2% | -34.6% | -1.4%
33 | O=C(OCc1ccccc1)N(Cc1ccccc1)S(=O)(=O)c1ccccc1 | 26.1% | 34.8% | 14.9% | 5.5% | 13.6% | 0.4%
34 | Cn1c(=O)c2[nH]c(Cl)nc2n(C)c1=O | 9.6% | -23.6% | 6.7% | -3.8% | -16.6% | -8.55%
35 | CCOC(=O)C(=CN1C/C(=C/C(C)=C/c2ccccc2)SC1=S)C(=O)OCC | -12.1% | 28.9% | 11.7% | -20.9% | 17.9% | 4.85%
36 | CC(N)/C(N)=N/O (stereo unspecified) | 11.2% | 4.9% | -0.95% | -2.45% | 18.4% | 15%
37 | Cc1c(Br)cc(C(=O)O)c(O)c1Br | -4.95% | 2.05% | 19.6% | -29.2% | -26.6% | 3.05%
38 | CCOC(=O)CC(C(=O)OCC)c1ccccc1 (stereo unspecified) | -3.4% | 10.2% | -5.4% | -6.35% | 9.85% | -19.4%
39 | Cc1cc(-n2nnc(C(=O)O)c2-c2ccccc2)c2ccc(Cl)cc2n1 | -19.1% | -4.35% | -12.1% | -35% | -8.9% | 4.1%
40 | COc1ccc(-c2cc(=O)cc(C(N)=O)o2)cc1 | -1.1% | -1% | 4.6% | -13.8% | 11.2% | 17.2%
41 | O=C(Oc1c(Br)cc(Br)cc1C(=O)Oc1ccccc1)C(=O)Oc1c(Br)cc(Br)cc1C(=O)Oc1ccccc1 | 52.7% | 23.9% | 19.9% | 28.8% | 51.2% | 32.6%
